Screens deposited in PubChem BioAssay by several laboratories.
MBD2 inh = MBD2-methylated oligo binding inhibition; Q9UBB5; TR-FRET, MBD2 binding to methylated oligonucleotide; inhibition, % at 4.4 µM; 370,000 tested, 0.31% active; AID 686964; in the data active = inhibition above about 13%
Target sequence (Q9UBB5 whole entry, looked up): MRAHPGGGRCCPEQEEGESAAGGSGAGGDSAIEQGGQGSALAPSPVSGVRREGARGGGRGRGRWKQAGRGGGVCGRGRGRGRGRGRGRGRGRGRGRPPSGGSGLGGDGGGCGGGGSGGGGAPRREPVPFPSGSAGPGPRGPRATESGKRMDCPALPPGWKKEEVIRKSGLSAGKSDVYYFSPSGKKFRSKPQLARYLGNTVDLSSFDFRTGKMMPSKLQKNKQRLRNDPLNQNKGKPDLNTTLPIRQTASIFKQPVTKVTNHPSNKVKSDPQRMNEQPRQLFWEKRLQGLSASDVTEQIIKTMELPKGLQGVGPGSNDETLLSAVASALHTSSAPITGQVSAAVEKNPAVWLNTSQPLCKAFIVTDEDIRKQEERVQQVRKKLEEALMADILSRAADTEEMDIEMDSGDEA
LEDGF integ inh = blocks HIV-1 LEDGF/p75-dependent DNA integration | TR-FRET IN-LEDGF/p75 DNA integration, Eu/Cy5 | inhibition, % at 3.7 µM | 370,000 tested, 0.64% active;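 active = inhibition above the screen-wide mean plus 3 SD, cut at about 13% in these data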;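 note: signal is the Cy5 over europium emission ratio at 671 and 618 nm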
CASP6 VEID inh = caspase-6 (human) enzyme inhibition. purified caspase-6, Z-VEID-R110 cleavage fluorescence. inhibition, % at 12.5 µM. 350,000 tested, 0.53% active;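 active = mean inhibition across replicates at least about 35%, with every replicate also reaching that limit, limit read from the data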
Target sequence (P55212 24-179 limits assumed): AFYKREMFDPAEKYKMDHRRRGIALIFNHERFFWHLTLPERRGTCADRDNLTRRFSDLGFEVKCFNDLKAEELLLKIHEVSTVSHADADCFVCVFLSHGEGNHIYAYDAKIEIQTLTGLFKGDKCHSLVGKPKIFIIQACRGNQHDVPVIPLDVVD
Target sequence (P55212 194-293 limits assumed): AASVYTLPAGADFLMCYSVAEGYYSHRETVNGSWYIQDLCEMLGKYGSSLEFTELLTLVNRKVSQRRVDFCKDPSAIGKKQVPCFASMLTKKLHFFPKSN
UHRF1 MBD2 ctr = UHRF1 methyl-DNA binding inhibition | Q96T88 | UHRF1 binding to methylated oligo, TR-FRET | inhibition, % at 4.4 µM | 370,000 tested, 0.75% active | AID 687016; in the data active = inhibition above about 21%;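 note: UHRF1 SRA domain binding a hemimethylated CpG hairpin DNA probe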
Large screens that a line does not name were inactive. Rows were chosen to be rich in hits. Some 1.4% of all compounds tested hit in one or more screens of this group.

CCCSc1nnc(NC(=O)CSc2sc3c(O)cc(=O)[nH]c3c2C#N)s1	CASP6 VEID inh 45
S=C(NC1CCCCC1)N1CCN(Cc2ccccc2)CC1	UHRF1 MBD2 ctr 21.4
CCS(=O)(=O)N1CC2(C1)[C@@H](c1ccccc1)[C@@H](CO)N2C(=O)C1CCCC1	none (no result: MBD2 inh, LEDGF integ inh, UHRF1 MBD2 ctr)
CCC(=O)N1C[C@@H](C)[C@@H](OC)CN(C)C(=O)c2cc(NC(=O)NC(C)C)ccc2OC[C@@H]1C	none (no result: MBD2 inh, LEDGF integ inh, UHRF1 MBD2 ctr)
CCc1cc(C(=O)Cc2cnn(-c3ccccc3)c2)c(O)cc1O	none (no result: CASP6 VEID inh)
Cc1cccc(Nc2nc(-c3sc(C)nc3C)cs2)c1	UHRF1 MBD2 ctr 25
Cn1c(SCC(=O)Nc2nncs2)nnc1C1CC1	CASP6 VEID inh 36
C[C@@H]1CN([C@@H](C)CO)C(=O)c2cc(NS(=O)(=O)c3cn(C)cn3)ccc2O[C@H]1CN(C)C	none (no result: MBD2 inh, LEDGF integ inh, UHRF1 MBD2 ctr)
O=C(C1CC1)N1CCc2cc(Br)cc(S(=O)(=O)N3CCCCCC3)c21	none (no result: CASP6 VEID inh)
O=C(NC(=S)NC1CCSC1=O)c1cccs1 (configuration not stated)	UHRF1 MBD2 ctr 49.7
O=C(C[C@H]1CC[C@@H]2[C@H](COC[C@H](O)CN2C(=O)Nc2ccc(Cl)c(Cl)c2)O1)NCc1ccc(Cl)c(Cl)c1	none (no result: MBD2 inh, LEDGF integ inh, UHRF1 MBD2 ctr)
Cc1nnc2ccc(N3CCCCC3)nn12	none
CC(NC(=O)CN(C)Cc1ccc(Br)cc1)c1ccccc1 (configuration not stated)	none
Nc1cc([N+](=O)[O-])ccc1N1C(=O)CCCC1=O	CASP6 VEID inh 40
CCCc1nc2c3ccccc3ccn2c1Cc1ccccc1OC	none
COc1ccccc1CNC(=O)COC(=O)c1cc(-c2ccco2)nc2ccccc12	MBD2 inh 19.6, UHRF1 MBD2 ctr 31.4 (no result: CASP6 VEID inh)
Cc1cc(Cl)ccc1OC(C)C(=O)Nc1ccccc1N1CCOCC1 (configuration not stated)	UHRF1 MBD2 ctr 21 (no result: CASP6 VEID inh)
CCCN1C[C@H](C)[C@H](OC)CN(C)C(=O)c2cc(NC(=O)c3cnccn3)ccc2OC[C@H]1C	none (no result: MBD2 inh, LEDGF integ inh, UHRF1 MBD2 ctr)
O=C(O)c1cc([N+](=O)[O-])ccc1NCCc1ccccc1	UHRF1 MBD2 ctr 25
CCC(=O)N1CCCCN2[C@H](CO)[C@H](c3ccc(-c4cccnc4)cc3)[C@@H]2C1	none (no result: MBD2 inh, LEDGF integ inh, UHRF1 MBD2 ctr)
CO[C@H]1CN(C)C(=O)c2cc(NC(C)=O)ccc2OC[C@H](C)N(S(=O)(=O)c2cn(C)cn2)C[C@H]1C	CASP6 VEID inh 36 (no result: MBD2 inh, LEDGF integ inh, UHRF1 MBD2 ctr)
COC(=O)c1ccc2nc(C3CCCCC3)c(Cc3cccc(Cl)c3)n2c1	UHRF1 MBD2 ctr 23.4
Cc1ccc(O)c(NC(=S)NC(=O)/C=C/c2ccco2)c1	none
CC1CN(C2CCN(S(=O)(=O)c3ccc(F)cc3)CC2)CC(C)O1 (configuration not stated)	UHRF1 MBD2 ctr 21 (no result: CASP6 VEID inh)
Cc1ccc(S(=O)(=O)Nc2cncnc2NS(=O)(=O)c2ccc(C)cc2)cc1	UHRF1 MBD2 ctr 42
Cc1nnc(NC(=O)C2CC(=O)N(c3ccc4c(c3)OCCO4)C2)s1 (configuration not stated)	none
C[C@@H]1CN([C@@H](C)CO)C(=O)c2cccc(NC(=O)c3ccc(-c4nccs4)cc3)c2O[C@H]1CN(C)S(=O)(=O)c1ccccc1	none (no result: MBD2 inh, LEDGF integ inh, UHRF1 MBD2 ctr)
CCCN1C[C@H](C)[C@@H](OC)CN(C)C(=O)c2ccc(NC(=O)c3cccc(F)c3)cc2OC[C@H]1C	none (no result: MBD2 inh, LEDGF integ inh, UHRF1 MBD2 ctr)
CCN(Cc1cn(CC2CCCCC2)nn1)S(=O)(=O)c1ccccc1Br	none (no result: CASP6 VEID inh)
Cc1cccc(OCC(=O)Nc2ccc3oc(=O)ccc3c2)c1	none (no result: CASP6 VEID inh)
O=C(CCCn1c(=O)c2ccccc2n(Cc2cccc(F)c2)c1=O)NC1CCN(Cc2ccccc2)CC1	none
CC(C)[C@H](NS(=O)(=O)c1ccc2c(c1)OCCO2)C(=O)OCC(=O)Nc1ccccc1Cl	none
COc1ccc(S(=O)(=O)NCc2cccs2)cc1	UHRF1 MBD2 ctr 47.9 (no result: CASP6 VEID inh)
CCOc1ccccc1NC(=O)CSc1n[nH]c(N)n1	CASP6 VEID inh 56.7
CC(C)CN1CCC(CN2CCNC(=O)C2=O)CC1	CASP6 VEID inh 35.9
Cc1nn(CCCC(=O)NCCc2ccccc2)c(=O)c2nn(-c3ccccc3)c(C)c12	CASP6 VEID inh 50
OCCNc1ncnc2c1ncn2[C@H]1CN(Cc2cccs2)C[C@@H](CO)O1	UHRF1 MBD2 ctr 26
CC(OC(=O)c1n[nH]c2ccccc12)C(=O)Nc1ccccc1[N+](=O)[O-] (configuration not stated)	CASP6 VEID inh 36
c1ccc2[nH]c3cc4ncnc4cc3nc2c1	CASP6 VEID inh 69
COC(=O)[C@]12C[C@H](CC(=O)NCc3ccc(C)o3)C(=O)N(Cc3ccccc3)C1=C[C@H](C1CCCC1)O[C@@H]2C	CASP6 VEID inh 66
COc1ccc(-c2ccc(SCC(=O)Nc3nccs3)nn2)cc1OC	UHRF1 MBD2 ctr 21
O=C(COC(=O)c1ccc([N+](=O)[O-])o1)NCc1ccc(F)cc1	CASP6 VEID inh 52
COc1ccc(NC(=O)CN(C)C(=O)c2cc(-c3ccco3)nc3ccccc23)cc1	UHRF1 MBD2 ctr 29.0
O=C(CSc1nnnn1C1CCCCC1)Nc1ccc2c(c1)OCO2	UHRF1 MBD2 ctr 21 (no result: CASP6 VEID inh)
CCC(=O)N(C)C[C@H]1Oc2cc(-c3cccc(F)c3)ccc2S(=O)(=O)N([C@@H](C)CO)C[C@@H]1C	none (no result: MBD2 inh, LEDGF integ inh, UHRF1 MBD2 ctr)
O=C1CC(=O)Nc2cc(S(=O)(=O)NCc3cccs3)ccc2N1	UHRF1 MBD2 ctr 23.6
O=C(O)c1cccc(NC2=C(n3nnc4ccccc43)C(=O)c3ccccc3C2=O)c1	CASP6 VEID inh 82
CCOC(=O)c1cnc(Nc2nc3ccccc3o2)nc1CN1CCN(C)CC1	LEDGF integ inh 18 (no result: CASP6 VEID inh)
COc1ccc2c(C#N)c3ccccn3c2c1	CASP6 VEID inh 62
Nc1nc(SCC(=O)N2N=C3/C(=C\c4ccco4)CCCC3C2c2ccco2)n[nH]1 (configuration not stated)	none
CC(C)C#Cc1cnc2c(c1)C(=O)N([C@H](C)CO)C[C@H](C)[C@@H](CN(C)C(=O)Nc1ccc(F)cc1)O2	none (no result: MBD2 inh, LEDGF integ inh, UHRF1 MBD2 ctr)
O=C(Nc1cccc(Cl)c1)N[C@@H]1CC[C@H](CCNC(=O)C2CC2)O[C@H]1CO	none (no result: MBD2 inh, LEDGF integ inh, UHRF1 MBD2 ctr)
CN1C(=O)c2cc(NC(=O)Nc3ccc(F)cc3)ccc2OC[C@H]2O[C@H](CC(=O)NC3CCC3)CC[C@@H]21	none (no result: MBD2 inh, LEDGF integ inh, UHRF1 MBD2 ctr)
COC(=O)c1ccc2nc(C(C)(C)C)c(Cc3ccc(OC)cc3C)n2c1	UHRF1 MBD2 ctr 21.8
C[C@@H]1CN([C@H](C)CO)C(=O)c2cc(NC(=O)Cn3cnnn3)ccc2O[C@@H]1CN(C)C(=O)Nc1ccc(C(F)(F)F)cc1	none (no result: MBD2 inh, LEDGF integ inh, UHRF1 MBD2 ctr)
FC(F)c1nc2ccccc2[nH]1	none
COc1ccc(/C=C/C(=O)O)cc1S(=O)(=O)NCc1ccccc1	LEDGF integ inh 88
O=Cc1cc([B-](F)(F)F)cs1	none
O=C1N=C(N2C=CC(=C3C=CNC=C3)C=C2)/C(=C/N=NC(=O)c2ccccc2O)S1	CASP6 VEID inh 36
N#Cc1c(SCC(=O)Nc2ccc(Cl)cc2Cl)sc2c(O)cc(=O)[nH]c12	CASP6 VEID inh 40
CCCNC(=O)C[C@H]1CC[C@H]2[C@@H](COC[C@H](O)CN2CC2CCCCC2)O1	none (no result: MBD2 inh, LEDGF integ inh, UHRF1 MBD2 ctr)
COc1cccc(CN2CC(C(=O)N(C)Cc3nc4ccc(F)cc4[nH]3)CCC2=O)c1 (configuration not stated)	UHRF1 MBD2 ctr 25
